# Test results published in PubChem BioAssay (NCATS).
# Inconclusive results are not listed. Entries that show only a call come without a potency. A number with no mark means an inactive call. Activity calls are given as the source filed them. Calls follow the shape of the dose curve; as a rule, active = well fitted curve in the direction sought with a large enough effect; inconclusive = small, poorly fitted or top-dose-only effect, or another doubt; inactive = no such curve, though single readings can be large; an effect the other way counts as inactive or inconclusive. Where a SMILES comes first, the peptide text is derived from it. [ ]: non-standard residue; d: D form.
# What was measured:
# NIH3T3 = assay: qHTS assay to identify novel small-molecules to repurpose for Merkel cell carcinoma treatment (AID 1296009); details: MCC and control cell lines, CellTiter-Glo viability, 72 h; at 44.8 µM (top of the series) unless noted; also: nearly all actives have a fitted effect of over 60% in size
# Procedure, shortened: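 Luminescence from CellTiter-Glo, read 10 min after addition at room temperature, reported viability following a 72 hr, 37 degree celsius treatment with NPC or MIPE compounds in titration; values normalized to plate controls.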
# C33A = assay: Primary qHTS to identify gynecologic anti-cancer compounds using libraries of approved drugs and bioactive compounds (AID 1345084); details: Gynecologic cancer cell panel viability, ATPlite luminescence, 48 h; series mostly up to 57.5 µM; also: nearly all actives have a fitted effect of over 55% in size
# Procedure, shortened: (§1)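 Cells, 1,000 per well, plated 16 h, then exposed 48 h at 37 C to compounds. Viability by ATPlite luminescence after 15 min at room temperature.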
# CAOV3 = assay: as above; details: Gynecologic cancer cell panel viability, ATPlite luminescence, 48 h; series mostly up to 57.5 µM
# Procedure, shortened: as §1
# CASKI = assay: as above; details: Gynecologic cancer cell panel viability, ATPlite luminescence, 48 h; series mostly up to 57.5 µM
# Procedure, shortened: as §1
compound,measurement,setting,value
C=CC(C)(C)O[C@@H]1O[C@H](CO[C@@H]2OC[C@](O)(CO)[C@H]2O)[C@@H](O)[C@H](O)[C@H]1O,outcome,NIH3T3,inactive
same,Potency,C33A,inactive
same,Potency,CAOV3,inactive
same,Potency,CASKI,inactive
COC1CCCC/C(C)=C/C2C=C(C)C(C)C3C(CC(C)C)NC(=O)C23C(=O)C1 (stereo not given),outcome,NIH3T3,inactive [at 17.4 µM]
same,Potency,C33A,inactive
same,Potency,CASKI,inactive
COc1cc(CCc2ccccc2)c(C(=O)O)c2c1CC(C(C)(C)O)O2 (stereo not given),outcome,NIH3T3,inactive
same,Potency,C33A,inactive
same,Potency,CAOV3,inactive
same,Potency,CASKI,inactive
COC12CC3C(C(C)C1=CC(=O)O2)C(O)C(OC(C)=O)C1C(C)(C)C(OC(C)=O)CCC31C (stereo not given),outcome,NIH3T3,inactive [at 17.4 µM]
same,Potency,C33A,inactive
same,Potency,CAOV3,inactive
same,Potency,CASKI,inactive
CC(=O)N[C@H](Cc1ccc(O)cc1)C(=O)N[C@H](CCCN=C(N)N)C(=O)N[C@H](Cc1ccccc1)C(N)=O (Ac-[dY]-[dR]-[dF]-NH2),outcome,NIH3T3,inactive
same,Potency,C33A,inactive
same,Potency,CASKI,inactive
COCCCNCC1COc2ccccc2O1 (stereo not given),Potency,C33A,inactive
same,Potency,CAOV3,inactive
same,Potency,CASKI,inactive
C/C=C(\C)C(=O)O[C@@H]1CC2[C@@H](CC=C3C[C@@H](O[C@H]4C[C@H](OC)[C@H](O[C@H]5C[C@H](OC)[C@H](O[C@H]6C[C@H](OC)[C@H](O[C@H]7C[C@@H](OC)[C@H](O[C@@H]8O[C@H](CO)[C@@H](O)[C@H](O)[C@H]8O)[C@@H](C)O7)[C@@H](C)O6)[C@@H](C)O5)[C@@H](C)O4)CC[C@@]32C)[C@@]2(O)CC[C@H](C(C)=O)[C@@]12C (stereo not given in full),"activity change, negative = cytotoxicity",C33A,1.71% [at 6.55 µM]
same,"activity change, negative = cytotoxicity",CAOV3,-0.474% [at 6.55 µM]
same,"activity change, negative = cytotoxicity",CASKI,-0.911% [at 6.55 µM]
COC1(CC(C)C)NC(=O)C(O)(Cc2ccccc2)NC1=O (stereo not given),outcome,NIH3T3,inactive
same,Potency,C33A,inactive
same,Potency,CASKI,inactive
OC[C@H]1O[C@@H](Oc2cc(O)cc(-c3cc4ccc(O)cc4o3)c2)[C@H](O)[C@@H](O)[C@@H]1O,Potency,C33A,inactive
same,Potency,CAOV3,inactive
same,Potency,CASKI,inactive
Clc1ccc2c(c1)C1=NCCN1c1c(-c3noc(C4CC4)n3)ncn1-2,outcome,NIH3T3,inactive
same,Potency,C33A,inactive
same,Potency,CASKI,inactive
CCOC(=O)c1ccnc(CNCC(=O)N(CC)CCN(C)C)c1,outcome,NIH3T3,inactive
same,Potency,C33A,inactive
same,Potency,CASKI,inactive
OC[C@H]1O[C@@H](n2cnc3c(NCc4ccc(O)cc4)ncnc32)[C@H](O)[C@@H]1O,outcome,NIH3T3,inactive
same,Potency,CAOV3,inactive
CC(=O)N1CCN(NC(=O)c2ccc(F)cc2)CC1,Potency,C33A,inactive
same,Potency,CAOV3,inactive
same,Potency,CASKI,inactive
NCc1ccc(OCCCc2sc(-c3ccc4c(c3)/C(=N/Nc3nc5ccccc5s3)CCC4)nc2C(=O)O)cc1,Potency,C33A,inactive
C/C=C/C1=CC2=CC(=O)C(C)(O)C(OC(=O)c3c(C)cc(O)cc3O)C2CO1 (stereo not given),outcome,NIH3T3,inactive
same,Potency,C33A,inactive
same,Potency,CASKI,inactive
C[C@@H]1O[C@@H](OC[C@H]2O[C@@H](OCC3CCC4CC3C4(C)C)[C@H](O)[C@@H](O)[C@@H]2O)[C@H](O)[C@H](O)[C@H]1O (stereo not given in full),Potency,C33A,inactive
same,Potency,CAOV3,inactive
same,Potency,CASKI,inactive
C=C1CC2(C(=O)O)CC1CCC2C1(C)CCCC2(C)C(=O)OC(O)C21 (stereo not given),Potency,C33A,inactive
same,Potency,CAOV3,inactive
O=C(C1CC1)N1CC[C@@H](Cc2n[nH]c(=O)n2-c2ccc(-c3ccc4occc4c3)cc2)C1,Potency,C33A,inactive
same,Potency,CAOV3,inactive
same,Potency,CASKI,inactive
C=C1CC[C@@H]2[C@](C)(CC[C@H](O)[C@@]2(C)CCC=C(C)C)[C@@H]1Cc1c[nH]c2ccccc12,outcome,NIH3T3,inactive [at 17.4 µM]
same,Potency,C33A,inactive
same,Potency,CASKI,inactive
COC(=O)C1=C[C@@H](O)[C@@H](O)[C@H](O[C@@H]2O[C@H](COC(=O)/C=C/c3ccccc3)[C@@H](O)[C@H](O)[C@H]2O)C1,outcome,NIH3T3,inactive [at 17.4 µM]
same,Potency,C33A,inactive
same,Potency,CASKI,inactive
CCC[C@@H]1C[C@@H](C(=O)N[C@@H]([C@H]2O[C@H](SC)[C@H](OP(=O)(O)O)[C@@H](O)[C@H]2O)[C@H](C)Cl)N(C)C1,outcome,NIH3T3,inactive [at 17.4 µM]
same,Potency,C33A,inactive
same,Potency,CASKI,inactive
CC(/C=C/[C@]1(O)[C@@]2(C)CO[C@@]1(C)C[C@@H](O)C2)=C\C(=O)O[C@@H]1O[C@H](CO)[C@@H](O)[C@H](O)[C@H]1O,outcome,NIH3T3,inactive [at 17.4 µM]
same,Potency,C33A,inactive
same,Potency,CASKI,inactive
